# Rtt109 Vps75: inhibitors of Candida albicans Rtt109/Vps75 histone acetyltransferase | inhibition, % at 34.9 µM | Q5AAJ8 | purified Rtt109/Vps75, ThioGlo CoA-SH fluorescence, 4 h | 330,000 tested, 0.16% active;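 active means inhibition of at least 50% in every replicate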
# esBAF inh: blocks esBAF chromatin remodeling in mouse ES cells; reporter increase, % at 12.5 µM; 350,000 tested, 2% active; AID 602393; Bmi1-luciferase knock-in reporter, 24 h; 100% = twice the neutral-well signal; in the data active means activation above about 40%;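 further: 0% = median of the plate's neutral control wells and 100% = double that signal; a rise in the Bmi1 reporter signal indicates esBAF inhibition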
# CDK5 inh: CDK5/p35 (human) kinase inhibition; Recombinant CDK5/p35, ADP-Glo luminescence, 60 min; inhibition, % at 10 µM; 330,000 tested, 0.01% active; AID 488839;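 active means highest replicate inhibition of at least 50% and at least 75% of replicates reaching 50%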;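 further: plate controls were DMSO neutral control for no effect and GW8510 at 10 µM for full effect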
# Target sequence (Q00535 whole entry, looked up): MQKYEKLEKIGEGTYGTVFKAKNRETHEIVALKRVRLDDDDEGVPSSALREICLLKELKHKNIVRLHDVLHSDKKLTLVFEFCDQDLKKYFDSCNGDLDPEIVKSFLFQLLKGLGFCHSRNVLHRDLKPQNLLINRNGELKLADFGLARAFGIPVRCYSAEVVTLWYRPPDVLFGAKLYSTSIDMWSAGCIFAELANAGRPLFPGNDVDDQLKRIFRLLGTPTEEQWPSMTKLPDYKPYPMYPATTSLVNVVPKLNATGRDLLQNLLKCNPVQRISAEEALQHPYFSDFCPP
# Target sequence (Q15078 whole entry, looked up): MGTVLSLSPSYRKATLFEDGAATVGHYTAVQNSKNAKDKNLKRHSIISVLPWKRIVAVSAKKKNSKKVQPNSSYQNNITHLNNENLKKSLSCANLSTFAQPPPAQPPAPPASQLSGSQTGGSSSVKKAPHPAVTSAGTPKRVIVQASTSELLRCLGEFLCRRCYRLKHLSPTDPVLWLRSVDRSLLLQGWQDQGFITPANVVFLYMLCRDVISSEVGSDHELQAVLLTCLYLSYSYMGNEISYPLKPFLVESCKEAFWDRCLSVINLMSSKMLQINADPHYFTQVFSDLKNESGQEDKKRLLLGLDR
# SMARCA2 act: SMARCA2 function activation, primary screen | MG213 cells, MMTV-luciferase reporter, dexamethasone, overnight | activation, % at 9.1 µM | 370,000 tested, 1% active | AID 652017; in the data active means activation above about 7.8%;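 further: 0% = vehicle wells and 100% = reference activator wells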
# Dyrk1A ADPGlo: Dyrk1A (rat) kinase inhibition. Q63470. ADP-Glo luminescence, NFATc1 peptide. inhibition, % at 12.5 µM. 310,000 tested, 0.43% active. AID 504441; in the data active means inhibition above about 50%;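 further: plate controls were vehicle with enzyme for no effect and no enzyme for full effect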
# dFosB activator: activators of mouse delta FosB homodimer | purified delta FosB, TAMRA-CDK5 oligo fluorescence polarization; percent of positive-control signal above neutral wells | activation, % at 25 µM | P13346 | 340,000 tested, 0.99% active;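 active means mean activation above about 17%, with every replicate also reaching it, limit read from the data, passing the limit was not always enough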
# SMARCA2 conf: SMARCA2 activation, confirmation screen. AID 652260. 3,500 tested, 30% active. MG213 cells, MMTV-luciferase with dexamethasone, luminescence, overnight; MG213 cells expressing E1A, Rb sequestered; DMSO wells 0%, reference activator 100%. activation, % at 9.1 µM. shares compounds with SMARCA2 act;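 active means activation above its plate's cutoff, the mean activation of tested wells plus 3 SD, cut at about 7.9% in these data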
# GAL4-VP16 Luc: counter-screen for SMARCA2 activators: GAL4-VP16 luciferase reporter activation; shares compounds with SMARCA2 act; HEK293 GAL4-VP16 pG5luc reporter, luciferase luminescence; scaled: DMSO wells 0%, SAHA wells 100%; activation, % at 9.1 µM; 3,500 tested, 41% active; AID 686939;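 active means activation above the solvent-only control well mean plus 3 SD, averaged across control plates, cut at about 5.2% in these data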
# Active calls of the source: *; ? = inconclusive; . = no result given; ! = a repeat was not active. This is a sample that favours compounds with a hit; in the whole collection about 3.2% have one here.
SMILES,Rtt109 Vps75,esBAF inh,CDK5 inh,SMARCA2 act,Dyrk1A ADPGlo,dFosB activator,SMARCA2 conf,GAL4-VP16 Luc
O=C1NC(=O)C2(N1)C(=O)c1cccc3cccc2c13 (configuration not stated),.,8,.,-2,.,.,.,.
CC(C)C#Cc1cnc2c(c1)C(=O)N([C@H](C)CO)C[C@H](C)[C@@H](CN(C)C(=O)CCN1CCCCC1)O2,.,2,.,.,.,.,.,.
Cc1noc(C)c1S(=O)(=O)N(C)C[C@@H]1OCCCC[C@@H](C)Oc2ccc(NC(=O)C3CCCCC3)cc2C(=O)N([C@H](C)CO)C[C@@H]1C,.,12,.,.,.,.,.,.
Cc1cc(N2CCOCC2)nc2ccc(NC(=O)CCC(=O)N3CCN(c4ccc(F)cc4)CC3)cc12,21,13,1,2,6,-2,.,.
COC(=O)c1ccc(COc2ccccc2/C=C(\C#N)C(=O)Nc2ccc(C)cc2)cc1,1,.,-1,8.2*,-11,-3,-3,14*
CCOC(=O)c1cccc(NC(=O)c2cncc(Br)c2)c1,6,.,-3,9.0*,.,-3,5,3
O=C(NC1Cc2ccccc2C1)[C@@H]1[C@@H](CO)[C@@H]2Cn3c(ccc(-c4ccccc4)c3=O)[C@H]1N2,.,-1,.,.,.,.,.,.
CC1(C(=O)OCC(=O)NCc2ccc(Cl)cc2)CC1(Cl)Cl (configuration not stated),10,-3,1,8.6*,.,-7,-2,0
CN(C)C(=O)CCc1nc(-c2ccc(C(C)(C)C)cc2)no1,-5,-3,0,11*,4,-3,3,5.3*
NS(=O)(=O)c1ccc(NC(=O)COC(=O)c2cn(-c3ccccc3)nc2-c2ccccc2)cc1,-3,13,0,-3,1,2,.,.
CCOC(=O)C1(C(F)(F)F)N=C(C(F)(F)F)Nc2ccccc21 (configuration not stated),7,4,-2,9.8*,.,0,-1,0
CO[C@H]1CN(C)C(=O)c2cc(NC(=O)c3ccccc3F)ccc2OC[C@@H](C)NC[C@@H]1C,.,0,.,.,.,.,.,.
C=CCn1cnc2c(c1=O)c1nc3ccccc3nc1n2/N=C/c1cccc(OC)c1OC,5,18,0,8.2*,-2,-29,-4,4
Fc1ccc(-c2n[nH]c(=S)n2N=Cc2cccc(OCc3ccccc3)c2)cc1,.,.,.,9.9*,.,.,4,1
COc1ccc(NC(=O)N(C)C[C@@H]2Oc3ccc(NC(=O)C4CCCCC4)cc3CC(=O)N([C@@H](C)CO)C[C@H]2C)cc1,.,-5,.,.,.,.,.,.
COc1ccccc1NC(=O)C(=O)/C=C(\O)c1ccccc1,5,?,0,10*,-1,5,-1,0
COc1ccccc1NC(=O)Nc1ccc(S(=O)(=O)Nc2onc(C)c2C)cc1,-27,-6,0,8.2*,10,-2,-1,0
O=C(C[C@H]1C[C@H]2c3cc(NC(=O)C4CCOCC4)ccc3O[C@H]2[C@H](CO)O1)NC1CCCC1,.,-7,.,.,.,.,.,.
C[C@@H]1CCCCO[C@@H](CN(C)S(=O)(=O)c2ccc(F)cc2)[C@H](C)CN([C@@H](C)CO)C(=O)c2cc(NC(=O)C3CCCCC3)ccc2O1,.,3,.,.,.,.,.,.
O=c1cc(-c2ccc(O)c(O)c2)oc2ccc3ccccc3c12,4,.,0,8.2*,7,-2,-7,5.2*
COc1cc(C)nc(NC(=O)NC(=O)c2ccc(C(F)(F)F)cc2)n1,6,1,1,8.1*,1,-9,0,0
CC(C)C(=O)Nc1ccc(NC(=O)c2ccco2)cn1,8,13,1,8.1*,7,-4,5,2
Cn1cc(-c2nnc(-c3ccccc3)o2)c2ccccc21,-4,-15,0,13*,8,2,6,7.2*
Cn1c(N)c(C(=O)COC(=O)CCCN2C(=O)c3ccccc3C2=O)c(=O)n(C)c1=O,1,-2,-1,-2,.,-2,.,.
CCN1CCN(Cc2ccc(NC(=O)c3cc(NC(=O)c4cnnc5ccccc45)cc(OC)c3)cc2C(F)(F)F)CC1,22,-6,0,14*!,5,10,8.7*,1
CN(C)C(=O)C[C@@H]1C[C@@H]2c3cc(NC(=O)NC4CCCC4)ccc3O[C@@H]2[C@H](CO)O1,.,-6,.,.,.,.,.,.

# Screening data from PubChem BioAssay.
